Laboratory results published in PubChem BioAssay AID624481 (The Scripps Research Institute Molecular Screening Center, 2012).

Biological target: Prolyl endopeptidase-like (Mus musculus) (UniProt Q8C167)
Experiment: mouse PREPL enzyme inhibition by screening hits – biochemical, gel-based competitive ABPP, fluorescence, HTS hits, PREPL inhibitor project (AID 624481)
Conditions: purified mouse PREPL, at 20 µM, hits give high values; in the data active = inhibition above about 50%; inactive = the rest

Prolyl endopeptidase-like (Mus musculus), sequence (Q8C167 whole entry, looked up): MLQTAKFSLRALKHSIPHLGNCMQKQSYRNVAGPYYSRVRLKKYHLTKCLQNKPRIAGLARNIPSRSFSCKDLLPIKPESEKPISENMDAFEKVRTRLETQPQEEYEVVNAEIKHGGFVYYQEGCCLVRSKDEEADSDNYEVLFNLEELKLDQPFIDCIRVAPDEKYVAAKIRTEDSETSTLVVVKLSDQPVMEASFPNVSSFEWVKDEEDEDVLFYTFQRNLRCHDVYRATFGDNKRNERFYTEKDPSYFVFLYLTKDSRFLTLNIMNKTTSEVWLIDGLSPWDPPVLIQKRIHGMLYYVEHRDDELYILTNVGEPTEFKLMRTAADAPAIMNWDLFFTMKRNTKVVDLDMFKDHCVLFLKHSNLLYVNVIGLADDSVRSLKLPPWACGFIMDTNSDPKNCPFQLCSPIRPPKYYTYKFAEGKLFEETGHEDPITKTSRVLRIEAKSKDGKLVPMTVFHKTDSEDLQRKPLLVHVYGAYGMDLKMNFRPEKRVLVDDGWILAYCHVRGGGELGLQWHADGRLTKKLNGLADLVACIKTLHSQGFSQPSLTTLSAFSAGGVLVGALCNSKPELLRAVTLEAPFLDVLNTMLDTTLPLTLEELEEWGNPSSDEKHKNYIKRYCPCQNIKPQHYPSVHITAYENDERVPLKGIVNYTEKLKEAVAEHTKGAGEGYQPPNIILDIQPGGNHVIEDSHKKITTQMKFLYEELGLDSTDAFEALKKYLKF

inhibition, inactive:
COc1ccc(NC(=O)Nc2cccc3c2O[C@@H](CN(C)CC2CCCCC2)[C@@H](C)CN([C@H](C)CO)C3=O)cc1 -79%
O=C(c1ccccc1)N1CCN(c2ccc(NCc3ccc4c(c3)OCO4)cc2)CC1 -17%
COc1ccc(N2CCN(c3cc(C)nc4ccc(OC)cc34)CC2)cc1 -69%
C#CCOCCOCCOCCNc1nc(N2CCN(C(=O)CCCCCCCCCCNC(=O)[C@H](CCCCN)n3cc(CCO)nn3)CC2)nc(N2CCN(C(=O)CCCCCCCCCCNC(=O)[C@H](CCCCN)n3cc(C[C@@H](C)CC)nn3)CC2)n1 -141%
CN1CCN(c2ccc(NC(=O)COc3cccc4ccccc34)cc2)CC1 15%
Oc1ccc(Nc2nc(N3CCCC3)c3ccccc3n2)cc1 -60%
CC(=O)N1CCN(c2ccc(NCc3ccc(-c4ccc(Br)cc4)o3)cc2)CC1 -23%
CCOc1ccc2[nH]c3c(N4CCc5ccccc5C4)ncnc3c2c1 1%
CCCCCNc1nc(N2CCCC2)c2c(c1C#N)CCN(C)C2 -89%
Nc1nn(-c2ccccc2)c(N)c1N=Nc1ccccc1 -16%
COc1ccc(N2CCN(c3nc4c(c(=O)n(C)c(=O)n4C)n3Cc3ccccc3)CC2)cc1 -47%
CC(C)C[C@@H]1CN=C(N)N1C[C@@H]1CCCN1C[C@@H](C(C)C)N1C[C@@H](Cc2ccccc2)N(CCCC2CCCC2)C1=N -52%
COc1ccccc1-[n+]1c(C)cc(/C=C2\Sc3ccccc3N2C)cc1C -27%
CCc1ccc(CNc2ccc3c(c2)ncn3C(C)(C)C)cc1 -36%
COc1ccc(Nc2nc(N3CCCC3)c3ccccc3n2)cc1 -50%
CC(C)NC(=O)c1sc(=S)n2c1[nH]c(=O)c1ccc(C(=O)NCCc3ccc(Cl)cc3)cc12 -28%
Oc1ccccc1-[n+]1c(-c2ccccc2)cc(-c2ccccc2)cc1-c1ccccc1 -30%
CN(C)c1ccc(C(CNC(=O)COc2ccc(Cl)cc2)N2CCCC2)cc1 (configuration not stated) -25%
CC(=O)n1cc([C@@H]2C=C(C(=O)N3CCN(C)CC3)O[C@H](OCc3ccc(CO)cc3)C2)c2ccccc21 -55%
CN(C)c1ccc(C(CN)c2c[nH]c3ccccc23)cc1 (configuration not stated) -86%
Cc1ccccc1OCc1nnc(SCC(=O)Nc2ccc(N3CCOCC3)c(Cl)c2)n1C -46%
Cc1ccc2nc(-c3ccccn3)c(NC3CCCC3)n2c1 -23%
C#CCOCCOCCOCCNc1nc(N2CCN(C(=O)CCCCCCCCCCNC(=O)Cn3cc(CCCCCN)nn3)CC2)nc(N2CCN(C(=O)CCCCCCCCCCNC(=O)Cn3cc(CCCCCN)nn3)CC2)n1 -99%
C#CCOCCOCCOCCNc1nc(N2CCN(C(=O)CCCCCCCCCCNC(=O)[C@H]([C@@H](C)CC)n3cc(CCCCCN)nn3)CC2)nc(N2CCN(C(=O)CCCCCCCCCCNC(=O)[C@H](CO)n3cc(CCCCCN)nn3)CC2)n1 -61%
O=C(Nc1ccc2c(c1)OCCO2)c1cccc2nc3ccccc3nc12 -12%
O=C(C1=C[C@@H](c2ccc(C(F)(F)F)cc2)C[C@@H](OCCCCO)O1)N1CCN(Cc2ccccc2)CC1 -70%
Cc1ccc(C)c(-c2nn(-c3cc(N4CCN(CCO)CC4)ccc3[N+](=O)[O-])c(=O)c3ccccc23)c1 7%
CCN1C(=O)CC(c2ccccc2)N(C2CCCC2)c2nc(Nc3ccc(C(=O)NC4CCN(C)CC4)cc3OC)ncc21 (configuration not stated) -25%
Cc1cccc(OCC(=O)Nc2ccc(N3CCN(C(=O)c4ccccc4)CC3)cc2)c1 -12%
COc1ccc2c(CC(=O)Nc3ccc(N4CCOCC4)cc3)coc2c1 -44%
CC(C)(C)Nc1nc(-c2ccccn2)nc2ccccc12 -31%
O=C(C1=C[C@@H](c2ccc(C(F)(F)F)cc2)C[C@@H](OCc2ccc(CO)cc2)O1)N1CCN(Cc2ccc3c(c2)OCO3)CC1 -49%
Nc1nc(-c2ccccc2)c(N=Nc2ccccc2Cl)s1 -9%
CC1CCCN(Cc2c(O)ccc3c(=O)c(-c4nc5ccccc5s4)c(N)oc23)C1 (configuration not stated) 3%
COc1ccc2cc1Oc1ccc(cc1)C[C@H]1c3cc(c(OC)cc3CCN1C)Oc1c(O)c(OC)cc3c1[C@H](C2)N(C)CC3 0%
COc1ccc(N2CCN(c3ccc4nnc(CCC(=O)Nc5ccc(C)cc5)n4n3)CC2)cc1 -20%
O=C1NC(Cc2c[nH]c3ccccc23)C(=O)N1Cc1ccc(CN2C(=O)NC(Cc3c[nH]c4ccccc34)C2=O)cc1 (configuration not stated) 28%
